The record followed here is PubChem BioAssay.

Values without a mark were called inactive. For some of these results: Measured potencies and affinities stand elsewhere. Active and inactive are the calls of the source. Unless noted, how the calls were made is not given here.

What is called inhibition is the drop in the measured response relative to a control, in per cent.

The nature of experiment [1]: antimalarial activity against Dd2 strain (AID 2302;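 active means growth inhibition above 50% at the single 2 µM test dose, taken to imply half-maximal potency below 2 µM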;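 further: 0% = DMSO untreated growth and 100% = chloroquine plus artemisinin killed control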). To be noted: P. falciparum Dd2 in RBCs, LDH growth readout, 72 h; at 2 µM; stronger effect = higher value.
The nature of experiment [2]: HepG2 cytotoxicity, primary screen, cytotoxicity control for P. falciparum antimalarial project, cell-based, ATP luminescence (AID 2303;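 active means inhibition above 50%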;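 further: 0% = DMSO wells and 100% = digitonin-killed cells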). The note with it: HepG2 viability, 24-48 h, at 10 µM, stronger effect = higher value.
In experiment [3] the target is L-lactate dehydrogenase (Plasmodium falciparum (isolate CDC / Honduras)) (UniProt Q27743). In words: PfLDH activity inhibition – cell lysate, 3D7 strain, counter-screen for P. falciparum growth inhibition project (AID 2304).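 Further: 0% = vehicle and 100% = reference inhibitor.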 The note with it: P. falciparum 3D7 crude extract, LDH APAD/NBT absorbance; at 2 µM; stronger effect = higher value.
Chain of L-lactate dehydrogenase (Plasmodium falciparum (isolate CDC / Honduras)) (Q27743 whole entry, looked up): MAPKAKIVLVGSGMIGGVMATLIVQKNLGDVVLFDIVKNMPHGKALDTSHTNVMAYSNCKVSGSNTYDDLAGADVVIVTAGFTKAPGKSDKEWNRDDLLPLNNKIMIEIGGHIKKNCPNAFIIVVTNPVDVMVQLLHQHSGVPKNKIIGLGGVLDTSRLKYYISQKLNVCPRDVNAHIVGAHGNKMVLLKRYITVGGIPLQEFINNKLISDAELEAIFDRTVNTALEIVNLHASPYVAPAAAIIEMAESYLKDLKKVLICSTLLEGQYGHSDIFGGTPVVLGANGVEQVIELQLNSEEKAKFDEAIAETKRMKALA
A short description of experiment [4]: inhibition of 3D7 malaria parasite growth – strain 3D7 (AID 2306).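 Further: 0% = DMSO wells and 100% = chloroquine plus artemisinin control wells.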 To be noted: P. falciparum 3D7 erythrocytic growth, LDH absorbance, 72 h; at 2 µM; stronger effect = higher value.
The target of experiment [5] is Calcium-dependent protein kinase 1 (Plasmodium falciparum (isolate 3D7)) (UniProt P62344). In words: PfCDPK1 kinase inhibitors, biochemical, TCAMS library (AID 1159585; cut-off not given, nearly all actives have IC50 up to about 0.98 µM;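 further: inhibitors leave more ATP so luminescence rises with inhibition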). To be noted: recombinant PfCDPK1, Kinase-Glo ATP depletion luminescence. (In Kinase-Glo more light means more ATP remaining.)
Chain of Calcium-dependent protein kinase 1 (Plasmodium falciparum (isolate 3D7)) (P62344 whole entry, looked up): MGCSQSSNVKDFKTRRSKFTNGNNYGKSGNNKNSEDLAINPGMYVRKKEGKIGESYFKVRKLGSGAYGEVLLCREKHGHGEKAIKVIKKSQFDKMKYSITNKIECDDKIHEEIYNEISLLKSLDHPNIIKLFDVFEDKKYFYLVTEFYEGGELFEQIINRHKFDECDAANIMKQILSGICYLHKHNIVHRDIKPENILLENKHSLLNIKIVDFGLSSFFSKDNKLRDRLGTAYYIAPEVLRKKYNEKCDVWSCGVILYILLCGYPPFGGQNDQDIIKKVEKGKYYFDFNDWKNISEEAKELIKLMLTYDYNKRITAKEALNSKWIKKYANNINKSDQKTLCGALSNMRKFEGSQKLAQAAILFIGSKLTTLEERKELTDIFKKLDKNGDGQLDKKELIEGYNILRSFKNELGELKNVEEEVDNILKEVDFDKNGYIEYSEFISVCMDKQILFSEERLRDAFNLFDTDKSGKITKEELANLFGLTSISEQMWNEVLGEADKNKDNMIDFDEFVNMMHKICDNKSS
For experiment [6], the target named is Plasmodium falciparum protein kinase 6 (PK6, PF3D7_1337100) (UniProt Q8IDW1). In words: PfPK6 kinase inhibitors, biochemical, TCAMS library (AID 1159586). To be noted: recombinant PfPK6, Kinase-Glo ATP depletion luminescence.
Chain of Plasmodium falciparum protein kinase 6 (PK6, PF3D7_1337100) (Q8IDW1 1-305): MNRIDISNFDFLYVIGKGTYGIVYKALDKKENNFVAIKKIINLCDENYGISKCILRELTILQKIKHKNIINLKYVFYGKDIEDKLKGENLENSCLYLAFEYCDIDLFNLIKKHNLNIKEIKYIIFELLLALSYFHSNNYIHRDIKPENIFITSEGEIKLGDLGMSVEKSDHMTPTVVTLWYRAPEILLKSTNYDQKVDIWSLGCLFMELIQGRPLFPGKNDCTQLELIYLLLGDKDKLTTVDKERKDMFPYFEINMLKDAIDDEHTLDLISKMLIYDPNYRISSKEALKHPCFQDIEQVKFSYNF
Experiment [7] addresses Protein kinase 7 (PK7), Plasmodium falciparum 3D7 (PF3D7_0213400) (UniProt Q7YTF7). In words: inhibition of Plasmodium PK7 catalytic activity – biochemical, TCAMS antimalarial set, Kinase-Glo luminescence (AID 1159587). To be noted: recombinant PfPK7, Kinase-Glo ATP depletion luminescence.
The target in experiment [8] is Calcium-dependent protein kinase 4 (Plasmodium falciparum (isolate 3D7)) (UniProt Q8IBS5). In words: PfCDPK4 kinase inhibitors, biochemical, TCAMS library (AID 1159588; cut-off not given, nearly all actives have IC50 up to about 0.91 µM). To be noted: recombinant PfCDPK4, Kinase-Glo ATP depletion luminescence.
Chain of Calcium-dependent protein kinase 4 (Plasmodium falciparum (isolate 3D7)) (Q8IBS5 whole entry, looked up): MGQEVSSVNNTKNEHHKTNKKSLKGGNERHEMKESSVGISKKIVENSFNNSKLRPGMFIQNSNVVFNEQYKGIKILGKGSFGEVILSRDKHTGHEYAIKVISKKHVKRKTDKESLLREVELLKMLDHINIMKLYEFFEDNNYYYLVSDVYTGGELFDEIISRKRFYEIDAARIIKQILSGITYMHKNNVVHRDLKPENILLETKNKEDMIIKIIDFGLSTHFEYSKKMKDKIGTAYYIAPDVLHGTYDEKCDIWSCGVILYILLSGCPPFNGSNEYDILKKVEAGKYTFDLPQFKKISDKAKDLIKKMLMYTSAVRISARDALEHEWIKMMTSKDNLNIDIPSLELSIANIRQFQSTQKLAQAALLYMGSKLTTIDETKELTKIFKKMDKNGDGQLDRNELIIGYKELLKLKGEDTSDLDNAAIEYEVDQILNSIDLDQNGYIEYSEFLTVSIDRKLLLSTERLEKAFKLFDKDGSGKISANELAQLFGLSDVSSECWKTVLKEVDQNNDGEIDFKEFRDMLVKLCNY

Chain of Protein kinase 7 (PK7), Plasmodium falciparum 3D7 (PF3D7_0213400) (Q7YTF7 1-343): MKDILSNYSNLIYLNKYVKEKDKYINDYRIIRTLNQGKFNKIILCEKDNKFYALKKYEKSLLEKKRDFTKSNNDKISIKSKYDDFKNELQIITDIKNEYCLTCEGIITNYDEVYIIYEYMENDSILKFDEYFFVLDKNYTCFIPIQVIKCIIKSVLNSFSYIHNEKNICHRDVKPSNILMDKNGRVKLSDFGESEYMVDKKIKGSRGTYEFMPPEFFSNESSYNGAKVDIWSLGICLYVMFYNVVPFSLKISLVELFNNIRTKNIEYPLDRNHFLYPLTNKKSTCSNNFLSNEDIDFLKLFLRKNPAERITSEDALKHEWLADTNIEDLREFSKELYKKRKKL

For `CC1(C)N=C(N)N=C(N)N1OCCCc1cccc(C(F)(F)F)c1`, the growth inhibition in experiment [1] and in experiment [4] was 95% (active) in each case. The values for the inhibition in experiment [2] and in experiment [3] were 62% (active) and -3%, respectively. Also, the result in experiment [5], in experiment [6], in experiment [7] and in experiment [8] was inactive.
As for `Cc1cc(OCC2CCN(c3ccc(C(=O)NC4CC4)cn3)CC2)ccc1F`, the growth inhibition was 95% (active) in experiment [1] and 94% (active) in experiment [4]. Besides, the inhibition in experiment [2] was 6%; in experiment [3], 3%. Also, the result in experiment [5], in experiment [6], in experiment [7] and in experiment [8] was inactive.
As for `CC(=O)NCCNCc1cccc(C(=O)NCc2cccc(C(F)(F)F)c2)c1`, the growth inhibition is -2% in experiment [1] and 95% (active) in experiment [4]. The inhibition in experiment [2] and in experiment [3] was 1% in each case. Moreover, the result in experiment [5], in experiment [6], in experiment [7] and in experiment [8] was inactive.
Take `Cc1cccc(NC(=O)c2ccc(C(=O)NC3CCN(CC4CCCCC4)C3)cc2)c1` (stereo not given): the results for the growth inhibition in experiment [1] and in experiment [4] were 3% and 88% (active), respectively. In addition, the inhibition is 17% in experiment [2] and -3% in experiment [3]. Also, the outcome in experiment [5], in experiment [6], in experiment [7] and in experiment [8] was inactive.
Take `O=C(N[C@@H]1C[C@H]1c1ccccc1)N(CCCn1ccnc1)Cc1csc(-c2ccc(CNCc3ccccc3)cc2)n1`: the results for the growth inhibition in experiment [1] and in experiment [4] were 20% and 96% (active), respectively. Also, the inhibition in experiment [2] is 6%; in experiment [3], 2%. Further, the result in experiment [5], in experiment [6], in experiment [7] and in experiment [8] was inactive.
In the case of `CCc1c(CCNCCc2cccc(CCNCCc3ccc(OC)c(OC)c3CC)c2)ccc(OC)c1OC`, the values for the growth inhibition in experiment [1] and in experiment [4] were 67% (active) and 81% (active), respectively. Also, the inhibition in experiment [2] was 100% (active); in experiment [3], -6%. In addition, the result in experiment [5], in experiment [6], in experiment [7] and in experiment [8] was inactive.
On to `Cc1cc2c(cc1C(F)(F)F)N(C(=O)Nc1cc(C(=O)NC3CCN(Cc4ccccc4)C3)cc(C(F)(F)F)c1)CC2` (stereo not given), for which the growth inhibition in experiment [1] is 97% (active); in experiment [4] it was 101% (active). Further, the inhibition in experiment [2] was 22%; in experiment [3], 0%. Also, the result in experiment [5], in experiment [6], in experiment [7] and in experiment [8] was inactive.
With `CN1CCN(c2nsc3ccc(-c4ccc(NC(=O)Nc5cc(C(F)(F)F)ccc5F)cc4)cc23)CC1`, the growth inhibition is 64% (active) in experiment [1] and 99% (active) in experiment [4]. The inhibition in experiment [2] was 100% (active); in experiment [3], -3%. For the same compound, the outcome in experiment [5], in experiment [6], in experiment [7] and in experiment [8] was inactive.
With `CC(C)C[C@@H](C(=O)N[C@@H](CCCCNC(=O)OCc1ccccc1)C(=O)Nc1nccs1)[C@H](C)N(O)C=O`, the results for the growth inhibition in experiment [1] and in experiment [4] were 98% (active) and 99% (active), respectively. The inhibition in experiment [2] is -2%; in experiment [3], 8%. The result in experiment [5], in experiment [6], in experiment [7] and in experiment [8] was inactive.
Take `O=C(Nc1cccc(-c2ccc(CN3CCC(O)CC3)cc2)c1)c1cccc(Cl)c1`: the growth inhibition in experiment [1] was 2%; in experiment [4] it was 96% (active). The inhibition is 11% in experiment [2] and -11% in experiment [3]. Besides, the outcome in experiment [5], in experiment [6], in experiment [7] and in experiment [8] was inactive.
Consider `C=C(F)c1sc(CNCCCNc2nc3ccccc3[nH]2)c(C)c1Br`, for which the values for the growth inhibition in experiment [1] and in experiment [4] were 23% and 100% (active), respectively. For the same compound, the inhibition is 15% in experiment [2] and 3% in experiment [3]. For the same compound, the result in experiment [5], in experiment [6], in experiment [7] and in experiment [8] was inactive.
`O=C(Nc1cccc(CN2CCN(Cc3ccc(O)cc3)CC2)c1)c1cc2ccccc2s1`: the growth inhibition in experiment [1] was 26%; in experiment [4], 100% (active). In addition, the inhibition in experiment [2] was 15%; in experiment [3], -4%. The result in experiment [5], in experiment [6], in experiment [7] and in experiment [8] was inactive.
Take `COc1ccc(CNCc2cccc(-c3cccc(-c4nc5ccc(F)cc5[nH]4)c3)c2)cc1`: the growth inhibition is 55% (active) in experiment [1] and 100% (active) in experiment [4]. Besides, the inhibition in experiment [2] is 18%; in experiment [3], 5%. For the same compound, the result in experiment [5], in experiment [6], in experiment [7] and in experiment [8] was inactive.
On to `CN1CCCN(Cc2cccc(-c3ccc(NC(=O)c4cccc(Cl)c4)cc3)c2)CC1`, for which the figures for the growth inhibition in experiment [1] and in experiment [4] were 10% and 90% (active), respectively. For the same compound, the values for the inhibition in experiment [2] and in experiment [3] were 34% and -3%, respectively. The result in experiment [5], in experiment [6], in experiment [7] and in experiment [8] was inactive.
For `O=c1cc(N2CCNCC2)c(Cl)nn1Cc1ccc(NS(=O)(=O)c2ccc(Oc3ccccc3)cc2)cc1`, the growth inhibition was -5% in experiment [1] and 102% (active) in experiment [4]. The inhibition in experiment [2] is 3%; in experiment [3], -6%. The outcome in experiment [5], in experiment [6], in experiment [7] and in experiment [8] was inactive.
Regarding `COc1cc(Nc2ccnc3cc(-c4nccs4)ccc23)ccc1OCCCc1nc2ccccc2[nH]1`, the growth inhibition in experiment [1] is 68% (active); in experiment [4] it was 100% (active). Further, the inhibition in experiment [2] was 100% (active); in experiment [3], 5%. Besides, the result in experiment [5], in experiment [6], in experiment [7] and in experiment [8] was inactive.
Turning to `O=C(Nc1ccc(Cn2ncc(N3CCNCC3)c(Cl)c2=O)cc1)Nc1ccc(-c2ccccc2)cc1`, the growth inhibition was 33% in experiment [1] and 98% (active) in experiment [4]. Moreover, the inhibition in experiment [2] was 29%; in experiment [3], -1%. Further, the result in experiment [5], in experiment [6], in experiment [7] and in experiment [8] was inactive.
As to `O=C1CCCN1CCCNCc1cccc(-c2cccc(-c3nc4ccc(C(F)(F)F)cc4[nH]3)c2)c1`, the results for the growth inhibition in experiment [1] and in experiment [4] were 90% (active) and 101% (active), respectively. Besides, the inhibition in experiment [2] was 28%; in experiment [3] it was -3%. Also, the result in experiment [5], in experiment [6], in experiment [7] and in experiment [8] was inactive.
Consider `Cc1cc(N(C)CCCN(C)C)nc(Nc2ccc(Br)cc2)n1`, for which the values for the growth inhibition in experiment [1] and in experiment [4] were 84% (active) and 100% (active), respectively. Further, the inhibition in experiment [2] was 4%; in experiment [3] it was 1%. Further, the outcome in experiment [5], in experiment [6], in experiment [7] and in experiment [8] was inactive.
On to `CC(=O)N1N=C(c2ccc(F)cc2)Sc2c1nc(-c1ccccc1)n2C(C)=O`, for which the figures for the growth inhibition in experiment [1] and in experiment [4] were 67% (active) and 99% (active), respectively. The inhibition is -11% in experiment [2] and -1% in experiment [3]. Besides, the result in experiment [5], in experiment [6], in experiment [7] and in experiment [8] was inactive.
